LDHA inh – qHTS assay for inhibitors of human lactate dehydrogenase. purified LDHA, NADH/diaphorase-resazurin fluorescence; hits give low values. activity change, % (values are at about 110 or 230 µM). 480,000 tested, 0.15% active; in the data active = activity change below about -30%; inconclusive = mostly about -25% to -30%;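 also: plate controls were DMSO wells for no effect and wells without enzyme for full effect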
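Enzyme activity of human lactate dehydrogenase 5 (2 nM; 0.06 mM NADH, 0.2 mM pyruvate, 5 min, RT) is measured via a resazurin/diaphorase fluorescence readout of residual NADH.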
GLP-1R inv ag – qHTS of GLP-1 Receptor Inverse Agonists (Inhibition Mode). 410,000 tested, 1.6% active. AID 624417, 2012. Potency, µM (series often up to 38.3 µM), for the others: at the highest dose activity change, negative = inhibition, usual class: inhibitors. HEK293 GLP-1R CRE-luciferase, luminescence, 24 h; GLP-1R form is constitutively active; also: potency is read from the fitted curve at half-maximal effect; % is scaled to controls: 0 for no effect and ±100 for the full control effect; nearly all actives have a fitted effect of over 55% in size
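Seeding at 200 cells/uL, 12 h culture, 24 hr compound treatment, then luciferase reagent and a luminescence read; cells are HEK293 stably expressing a constitutively active GLP-1R plus cAMP-responsive luciferase.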
PTHR1 ag – qHTS for PTHR1 Agonists: Primary Screen; AID 743266, 2014; HEK293 GP2 PTHR1 cells, GloSensor cAMP luminescence, 1 h; Potency, µM (titrated, usually from 115 µM), without a hit: at the top dose activation, usual class: activators; 410,000 tested, 0.075% active; Parathyroid hormone/parathyroid hormone-related peptide receptor (Homo sapiens), Q03431; also: potency is read from the fitted curve at half-maximal effect; nearly all actives have a fitted effect of over 55% in size
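HEK-293-derived GP2 cells expressing PTHR1 and a GloSensor cAMP reporter, 3,000/well, plated overnight, given luciferin plus IBMX (each 0.5 mM as added) for 1 h at 37 °C, then compound for 1 h at 37 °C. Luminescence was read after 15 min at room temperature.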
GLP-1R agonist – qHTS of GLP-1 Receptor Agonists. Glucagon-like peptide 1 receptor (Homo sapiens), P43220. HEK293 GLP-1R CRE-luciferase, luminescence, 4-6 h; cells express a hypersensitive GLP-1R form. Potency, µM (top dose mostly 45.6 µM), for the others: top-dose activation, most hits filed as activators. 380,000 tested, 0.007% active; also: potency is read from the fitted curve at half-maximal effect; % of control where 0% means no effect
HEK293 tox – qHTS of GLP-1 Receptor Inverse Agonists: Cytotox Screen; HEK293 cAMP-luciferase reporter cells, luminescence, 24 h; 410,000 tested, 0.13% active; Potency, µM (doses to about 38.3 µM), for inactives: top-dose activity change, negative = inhibition, hits mostly inhibitors;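 also: loss of luciferase light is scored as toxicity; potency is read from the fitted curve at half-maximal effect; % is scaled to controls: 0 for no effect and ±100 for the full control effect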
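To flag toxic compounds, the library was rerun on cells for 24 hr at 37 deg C and 5% CO2. Viability-linked luminescence was captured 12 min after adding luciferase detection reagent.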
mIDH1 inhibitor – qHTS for Inhibitors of mutant isocitrate dehydrogenase 1 (IDH1): qHTS; Isocitrate dehydrogenase [NADP] cytoplasmic (Homo sapiens), O75874; IDH1-R132H enzyme, NADPH consumption, diaphorase/resazurin fluorescence; Potency, µM (titrated, usually from 76.6 µM), inactives show at the top dose activity change, negative = inhibition, actives largely listed as inhibitors; 390,000 tested, 0.093% active; AID 602179, 2012; also: potency is read from the fitted curve at half-maximal effect; % is scaled to controls: 0 for no effect and ±100 for the full control effect; nearly all actives have a fitted effect of over 65% in size
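IDH1-R132H (0.5 ug/mL dispensed) in pH 7.5 Tris buffer was preincubated 30 min with compound, then given a substrate mix of 0.016 mM NADPH and 2 mM alpha-KG for 80 min at room temperature; remaining NADPH was read by diaphorase/resazurin fluorescence.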
Starred values were filed as active, the others as inactive; i = inactive; ? = inconclusive; . = no result given; [ ] = another dose, or the depositor's remark. A selection: hits, their analogues and other compounds. The true share with any hit is near 1.7%. Unless noted, calls follow the shape of the dose curve; as a rule, active = well fitted curve in the direction sought with a large enough effect; inconclusive = small, poorly fitted or top-dose-only effect, or another doubt; inactive = no such curve, though single readings can be large; an effect the other way counts as inactive or inconclusive.

SMILES	LDHA inh	GLP-1R inv ag	PTHR1 ag	GLP-1R agonist	HEK293 tox	mIDH1 inhibitor
S=C(c1ccc2c(c1)OCO2)N1CCN(c2cccc(Cl)c2)CC1	-7	?	i	12%	?	-9%
N/C(Cc1ccc(Cl)cc1)=N\OC(=O)c1ccc2ccccc2c1	-5	7.9µM*	-12%[57.5 µM]	?	?	-1%
Cc1ccsc1/C=N/Nc1cccc(C(=O)O)c1	-5	4.5µM*	-25%	-9%	-3%	-2%
COCCNCc1nc2sc(C)c(-c3ccccc3)c2c(=O)[nH]1	-23	11µM*	-6%	9%	?	3%
O=C(Nc1ccccc1)Nc1cc(Cl)cc(Cl)c1	-2	2.8µM*	-16%[57.5 µM]	-47%	?	7%
COc1ccc(CCN(C)Cc2ccc(OCc3ccccc3)c(OC)c2)cc1OC	-32*	?	-1%	?	?	2%
N#Cc1nc(C2CC2)oc1N1CCN(Cc2cccc3ccccc23)CC1	5	.	.	.	.	.
CC1(C(=O)NCc2ccc(C(F)(F)F)cc2)CCN1Cc1ccccc1OC(F)F (stereo unspecified)	1	?	i	5%	3%	.
Cc1cc(C(=O)OCC(=O)NCC(C)C)c2ccccc2n1	0	.	.	.	.	.
CC(O)CN(C)CC/C=C1/c2ccccc2CSc2ccccc21 (stereo unspecified)	-8	?	-13%	-2%	0%	-1%
CC(NC(=O)CCC1CCCCC1)c1ccccn1 (stereo unspecified)	2	.	.	.	.	.
COc1ccc2c(C)c(CC(=O)N3CCCC3)c(=O)oc2c1C	1	.	.	.	.	.
CN(Cc1ccccc1)c1oc(/C=C/c2ccccc2)nc1C#N	-9	.	.	.	.	.
O=C(Nc1nn(Cc2ccc(Cl)cc2)cc1Br)c1ccc(COc2ccccc2Cl)o1	-5	5µM*	i	-3%	5%	0%
Cc1ccc(/C=N/NC(=O)c2ccc(N(C)S(=O)(=O)c3ccccc3)cc2)cc1	-7	10µM*	-16%	9%	-18%	1%
Fc1ccc(CNc2ccc(N3CCN(Cc4ccccc4)CC3)cc2)cc1	3	4.5µM*	-72%	-2%	-15%	-1%
O=C(Nc1cccc(Cl)c1)Nc1nccs1	0	0%	?	3%	?	-9%
CCC(C)Oc1nc(C)cc(C)c1S(=O)(=O)c1ccccc1C (stereo unspecified)	-3	8.9µM*	-1%	2%	7%	3%
Cc1oc2cc(OCCN3CCN(c4ccccc4)CC3)ccc2c(=O)c1-c1ccccc1	4	.	.	.	.	.
Cc1nc2sc(C(=O)OCC(=O)Nc3cc(C(F)(F)F)ccc3Cl)c(C)c2c(=O)[nH]1	8	.	.	.	.	.
O=[N+]([O-])c1cc(C(F)(F)F)ccc1Sc1ccc2ccccc2n1	1	10µM*	i	1%	3%	11%
CCC12CC3CC(Br)(C1)CC(C(=O)O)(C3)C2 (stereo unspecified)	5	.	.	.	.	.
CCOC(=O)c1c(NC(=O)COC(=O)Cc2ccccc2[N+](=O)[O-])sc(C(=O)N(C)C)c1C	-5	57%	-2%	19%	2%	0%
O=C(/C(=C(\[O-])c1ccccc1)[n+]1ccc2ccccc2c1)c1ccc([N+](=O)[O-])cc1	-1	-4%	21%	0%	-1%	2%
